# From article PMC7819943, “Rice protein-binding microarrays: a tool to detect cis-acting elements near promoter regions in rice”
# The full ranking holds about 68,000 sequences; the median of “fluorescence intensity (a.u.)” is about 9,100, and the highest 2% start at about 16,000. Shown is part of a subset that was picked to be rich in the highest values.
# Biological target: OsWRKY34 (Oryza sativa, UniProt Q0JBA9 1-250)
# Experiment: protein-binding microarray (RPBM); PBS, 2% BSA, 51.3 ng/ul salmon testes DNA, 50 uM zinc acetate, 200 nM TF, 25 C, 1 h; high values mean tight binding
# Details: protein: recombinant; tags: N-terminal polyhistidine and DsRed monomer fusion (pET32a); label: CyDye5-dUTP incorporated in the synthesized complementary strand; 3' TTTTT single-stranded linker to array surface; dsDNA, one strand shown
# Summary of the method: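 Binding signal is defined as the fluorescence intensity of each feature in arbitrary units, read on an Axon 4000B scanner. Transcription factors with N-terminal polyhistidine and DsRed fusions came from E. coli BL21-CodonPlus and were purified on Ni–NTA. They were incubated at 200 nM for 1 h at 25 °C on a custom Agilent array that had been made double-stranded with Cy5-dUTP, with 50 µM zinc acetate present, and the array was washed.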
# OsWRKY34, sequence (Q0JBA9 entry or part of it): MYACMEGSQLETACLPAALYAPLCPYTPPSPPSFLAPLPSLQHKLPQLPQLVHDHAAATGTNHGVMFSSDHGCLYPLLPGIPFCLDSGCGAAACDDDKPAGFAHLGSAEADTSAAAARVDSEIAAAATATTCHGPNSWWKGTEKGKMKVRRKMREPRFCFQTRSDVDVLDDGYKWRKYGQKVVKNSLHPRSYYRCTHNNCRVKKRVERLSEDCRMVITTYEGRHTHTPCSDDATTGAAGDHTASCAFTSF
row,Sequence,binding signal
1,TGCATTGACCAGGTCAACGGGAGAGGGAGGGGCAAAATCGCGGAGTCACCTAGTGCAG,19600 fluorescence intensity (a.u.)
2,TTAATCTTCACGCGTTTGCTTACTCCTATATATATATGTACGGAGTCACCTAGTGCAG,9730 fluorescence intensity (a.u.)
3,TAGTTGTCAGGTCGCTCCGCTTCATTCTGCTGTGCATTTTCGGAGTCACCTAGTGCAG,10100 fluorescence intensity (a.u.)
4,CCATCCACGCGACGCGGCACAACCTCCCGCGCCCAACACACGGAGTCACCTAGTGCAG,8760 fluorescence intensity (a.u.)
5,TTAAAAAAAAGTCAACGATGATAAATATTTAGAGAGTGAGCGGAGTCACCTAGTGCAG,13100 fluorescence intensity (a.u.)
6,TACTAATTTCCTTCGCACATCCAGCAATCAGATATCCTGACGGAGTCACCTAGTGCAG,9760 fluorescence intensity (a.u.)
7,CTGGGATTTGGTGGAGCTCCTGCGGTGGGGTGCCAGTGATCGGAGTCACCTAGTGCAG,12200 fluorescence intensity (a.u.)
8,TAAACTTGCTCTGATGCGCCCACACGGGGCCACGGCGCGCCGGAGTCACCTAGTGCAG,9010 fluorescence intensity (a.u.)
9,ATATAGGTTACGGATTTGTCATTGGTCGTTGTATTCTTTTCGGAGTCACCTAGTGCAG,10600 fluorescence intensity (a.u.)
10,TCCGGGCTGGGTGGGTGGGGTGGGGATGGAGCTTGCCTGGCGGAGTCACCTAGTGCAG,24100 fluorescence intensity (a.u.)
11,AGCCATCTTAAGTTAGGAACAGTTTCTTTTTTTAGAACTACGGAGTCACCTAGTGCAG,8290 fluorescence intensity (a.u.)
12,AGAATTCCGATCGCCACCCCGCGGTTCTGCTCTCGCCGGCCGGAGTCACCTAGTGCAG,9150 fluorescence intensity (a.u.)
13,CATTTCTTATTTTGTTTTTGGGCTTTGATGTTTGGTTTCTCGGAGTCACCTAGTGCAG,8740 fluorescence intensity (a.u.)
14,GAGGGAGTATTATCTTCTGAACATATGTTTGACCATTGGACGGAGTCACCTAGTGCAG,8940 fluorescence intensity (a.u.)
15,GGAGGAGCGGTGCGTGGGGTCAGCGGCCGGCGGGAGGGCACGGAGTCACCTAGTGCAG,9670 fluorescence intensity (a.u.)
16,CGTCCGGCCGCGAAACCGAGCCTTCTGACCACCGCCGAAACGGAGTCACCTAGTGCAG,8050 fluorescence intensity (a.u.)
17,GCAATACACCTGATTTGATACTTCTTCCGATATAATACTCCGGAGTCACCTAGTGCAG,8900 fluorescence intensity (a.u.)
18,CTTTTTTTTGGTTTGCCGTGTGGTGGGTTTCGGGTCCGCGCGGAGTCACCTAGTGCAG,14500 fluorescence intensity (a.u.)
19,AGAGATGGTAGTGGTAAAGCGGAGGAGGGGTGGGGTGTTGCGGAGTCACCTAGTGCAG,16700 fluorescence intensity (a.u.)
20,TCGGGGCGGGTCTGGGAGGGCTTGCGCTTGACACGGACGACGGAGTCACCTAGTGCAG,17200 fluorescence intensity (a.u.)
21,CCGCATCCTTCTTGGACTTCTGTTTTGTTGTTGGCCATGGCGGAGTCACCTAGTGCAG,11100 fluorescence intensity (a.u.)
22,GAGCATTGGGTTGGGCCTTCCTTTCTTGTATTCGGCTTCTCGGAGTCACCTAGTGCAG,16500 fluorescence intensity (a.u.)

row,Sequence,binding signal
1,TTGACACCGTTGACTTTTTAGTACATGTTTGACCGTTCGTCGGAGTCACCTAGTGCAG,41400 fluorescence intensity (a.u.)
2,GTTGTCTAGTGCTTGCTATTCTTCTACTAGTAGTATTATACGGAGTCACCTAGTGCAG,9570 fluorescence intensity (a.u.)
3,GGTAGACGGCGTCGTACCCGTCCTCCTCGCCGGACCGCATCGGAGTCACCTAGTGCAG,8840 fluorescence intensity (a.u.)
4,CTCTCGCCCTTCGCGCTGACCTCCTCACAGCTGCTCTCGCCGGAGTCACCTAGTGCAG,8440 fluorescence intensity (a.u.)
5,CCTCCGTTTCTAAATATTTAACGCCATTGACTTTTTAGCACGGAGTCACCTAGTGCAG,9160 fluorescence intensity (a.u.)
6,TCACGGCCCCGCCGACCTCACGTCACCTTTTGTTGCGAGTCGGAGTCACCTAGTGCAG,8110 fluorescence intensity (a.u.)
7,AACAGCTCTCGATCTGATCGTCCCCACACCGCACGCTGACCGGAGTCACCTAGTGCAG,9930 fluorescence intensity (a.u.)
8,TACTCGTTTGGTTGTAATTTTTTTCCGCGTCTTTTCATCTCGGAGTCACCTAGTGCAG,11200 fluorescence intensity (a.u.)
9,TGTCAGGTCAAATCGGGGAGGCGGGGTGCGTACCAACGGTCGGAGTCACCTAGTGCAG,11900 fluorescence intensity (a.u.)
10,CCTGCTATTGTACCTGCTCTAAGCCAGCTATAACCATATACGGAGTCACCTAGTGCAG,8170 fluorescence intensity (a.u.)
11,TTCGTTGTTGGTGGTGGTGGCGGGCGGAAGATGCGGTTGCCGGAGTCACCTAGTGCAG,10000 fluorescence intensity (a.u.)
12,ATATTTGACACCGTTGACTTTTTAGCACATGTTTGACTGTCGGAGTCACCTAGTGCAG,33000 fluorescence intensity (a.u.)
13,TTTTACCAACTTTCTTAATACTCGTGTCCACCTAAAAAATCGGAGTCACCTAGTGCAG,8440 fluorescence intensity (a.u.)
14,TGTCTGGTCAACGCACAATTTCGGTCAGTAACTCCCTGGCCGGAGTCACCTAGTGCAG,9770 fluorescence intensity (a.u.)
15,GCATACATCTCTACTACCTGCATCTCCATCTCAAATCAAACGGAGTCACCTAGTGCAG,10400 fluorescence intensity (a.u.)
16,GGAGAGGGAGCGGGAGAGGGAGGATTGGAGGATGTGGGGACGGAGTCACCTAGTGCAG,8940 fluorescence intensity (a.u.)
17,TGTGGGTATGGGGATGATTTTGTACCCGTGATAGGTGTGGCGGAGTCACCTAGTGCAG,13100 fluorescence intensity (a.u.)
18,GCGTTACATACATCCTTATTATGTTGTTCATGTTTATAAACGGAGTCACCTAGTGCAG,8240 fluorescence intensity (a.u.)
19,CAACGAAAATACTAACAACATGCACCTGGCCGCGTTGACCCGGAGTCACCTAGTGCAG,13900 fluorescence intensity (a.u.)
20,ACTTTTTAAAACATGTTTGACCGTTCATCTTATTTAAAAACGGAGTCACCTAGTGCAG,8690 fluorescence intensity (a.u.)
21,CTCCCTTGCCGTCCCAGTTTCCCTGTATTCTGCATGCCGTCGGAGTCACCTAGTGCAG,9850 fluorescence intensity (a.u.)
22,GTTGAGGGACCCGCTGGATCTGGTTTTTGATTGAAGGATACGGAGTCACCTAGTGCAG,8800 fluorescence intensity (a.u.)
